# About 410 targets per protein were measured; listed, in parts, are those with the strongest signals and a random draw of the rest.
# B1: Gal 8 (Mus musculus), Q9JL15 (protein)
# chain: MGGSHHHHHHGMASMLSLNNLQNIIYNPIIPYVGTITEQLKPGSLIVIRGHVPKDSERFQVDFQLGNSLKPRADVAFHFNPRFKRSSCIVCNTLTQEKWGWEEITYDMPFRKEKSFEIVFMVLKNKFQVAVNGRHVLLYAHRISPEQIDTVGIYGKVNIHSIGFRFSSASALPHTLGDLQSMETSALGLTQINRENIQKPGKLQLSLPFEARLNASMGPGRTVVIKGEVNTNARSFNVDLVAGKTRDIALHLNPRLNVKAFVRNSFLQDAWGEEERNITCFPFSSGMYFEMIIYCDVREFKVAINGVHSLEYKHRFKDLSSIDTLSVDGDIRLLDVRSW
# Columns and labels:
# Experiment in all cases: glycan array binding signal (z-score within array); higher = stronger binding
# Conditions in all cases: glycan notation: IUPAC condensed, linker removed
# [1] = target: Gal(b1-4)GlcNAc(b1-3)Gal(b1-4)GlcNAc(b1-3)Gal(b1-4)GlcNAc(b1-3)Gal(b1-4)GlcNAc(b1-2)[Gal(b1-4)GlcNAc(b1-3)Gal(b1-4)GlcNAc(b1-3)Gal(b1-4)GlcNAc(b1-3)Gal(b1-4)GlcNAc(b1-6)]Man(a1-6)[Gal(b1-4)GlcNAc(b1-3)Gal(b1-4)GlcNAc(b1-3)Gal(b1-4)GlcNAc(b1-3)Gal(b1-4)GlcNAc(b1-2)Man(a1-3)]Man(b1-4)GlcNAc(b1-4)[Fuc(a1-6)]GlcNAc
# In short: (§1)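 The binding signal is a Z-score computed within each array. Data were drawn from 3228 arrays in the Consortium for Functional Glycomics database, restricted to those with a known protein sequence. Scores were averaged over arrays of the same protein sequence at different concentrations or buffers, and over linkers, and negative values can be taken as non-binding.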
# [2] = target: Gal(b1-4)GlcNAc(b1-3)Gal(b1-4)GlcNAc(b1-3)Gal(b1-4)GlcNAc(b1-3)Gal(b1-4)GlcNAc(b1-3)Gal(b1-4)GlcNAc(b1-2)Man(a1-3)[Gal(b1-4)GlcNAc(b1-3)Gal(b1-4)GlcNAc(b1-3)Gal(b1-4)GlcNAc(b1-3)Gal(b1-4)GlcNAc(b1-3)Gal(b1-4)GlcNAc(b1-2)Man(a1-6)]Man(b1-4)GlcNAc(b1-4)GlcNAc
# In short: as §1
# [3] = target: Gal(b1-4)GlcNAc(b1-3)Gal(b1-4)GlcNAc(b1-3)Gal(b1-4)GlcNAc(b1-3)Gal(b1-4)GlcNAc(b1-3)Gal(b1-4)GlcNAc(b1-2)Man(a1-3)[Gal(b1-4)GlcNAc(b1-3)Gal(b1-4)GlcNAc(b1-3)Gal(b1-4)GlcNAc(b1-3)Gal(b1-4)GlcNAc(b1-3)Gal(b1-4)GlcNAc(b1-2)Man(a1-6)]Man(b1-4)GlcNAc(b1-4)[Fuc(a1-6)]GlcNAc
# In short: as §1
# [4] = target: Gal(b1-4)GlcNAc(b1-3)Gal(b1-4)GlcNAc(b1-3)Gal(b1-4)GlcNAc(b1-3)Gal(b1-4)GlcNAc(b1-3)Gal(b1-4)GlcNAc(b1-3)Gal(b1-4)GlcNAc(b1-2)Man(a1-3)[Gal(b1-4)GlcNAc(b1-3)Gal(b1-4)GlcNAc(b1-3)Gal(b1-4)GlcNAc(b1-3)Gal(b1-4)GlcNAc(b1-3)Gal(b1-4)GlcNAc(b1-3)Gal(b1-4)GlcNAc(b1-2)Man(a1-6)]Man(b1-4)GlcNAc(b1-4)GlcNAc
# In short: as §1
# [5] = target: Gal(b1-4)GlcNAc(b1-3)Gal(b1-4)GlcNAc(b1-3)[Gal(b1-4)GlcNAc(b1-3)Gal(b1-4)GlcNAc(b1-6)]GalNAc
# In short: as §1
# [6] = target: Gal(b1-4)GlcNAc(b1-6)GalNAc
# In short: as §1
# Gal3S(b1-4)Glc6S = target: Gal3S(b1-4)Glc6S
# In short: as §1
# [7] = target: Gal3S(b1-4)[Fuc(a1-3)]Glc6S
# In short: as §1
# Gal6S(b1-4)Glc = target: Gal6S(b1-4)Glc
# In short: as §1
# [8] = target: GalNAc(b1-4)GlcNAc(b1-2)Man(a1-3)[GalNAc(b1-4)GlcNAc(b1-2)Man(a1-6)]Man(b1-4)GlcNAc(b1-4)GlcNAc
# In short: as §1
# [9] = target: GlcNAc(b1-3)Gal(b1-4)GlcNAc
# In short: as §1
# [10] = target: GlcNAc(b1-3)Gal(b1-4)GlcNAc(b1-3)Gal(b1-4)GlcNAc
# In short: as §1
# [11] = target: GlcNAc(b1-3)Gal(b1-4)GlcNAc(b1-3)Gal(b1-4)GlcNAc(b1-3)Gal(b1-4)GlcNAc(b1-3)Gal(b1-4)GlcNAc(b1-2)Man(a1-3)[GlcNAc(b1-3)Gal(b1-4)GlcNAc(b1-3)Gal(b1-4)GlcNAc(b1-3)Gal(b1-4)GlcNAc(b1-3)Gal(b1-4)GlcNAc(b1-2)Man(a1-6)]Man(b1-4)GlcNAc(b1-4)[Fuc(a1-6)]GlcNAc
# In short: as §1
# [12] = target: GlcNAc(b1-3)Gal(b1-4)GlcNAc(b1-3)Gal(b1-4)GlcNAc(b1-3)GalNAc
# In short: as §1
# [13] = target: GlcNAc(b1-4)GlcNAc(b1-4)GlcNAc(b1-4)GlcNAc(b1-4)GlcNAc
# In short: as §1
# Man(a1-6)Man = target: Man(a1-6)Man
# In short: as §1
# [14] = target: Neu5Ac(a2-3)Gal(b1-3)GlcNAc(b1-2)Man(a1-3)[Neu5Ac(a2-3)Gal(b1-3)GlcNAc(b1-2)Man(a1-6)]Man(b1-4)GlcNAc(b1-4)GlcNAc
# In short: as §1
# [15] = target: Neu5Ac(a2-3)Gal(b1-4)GlcNAc
# In short: as §1
# [16] = target: Neu5Ac(a2-3)Gal(b1-4)GlcNAc(b1-3)Gal(b1-4)[Fuc(a1-3)]GlcNAc
# In short: as §1
# [17] = target: Neu5Ac(a2-3)Gal(b1-4)GlcNAc(b1-3)GalNAc
# In short: as §1
# Neu5Ac(a2-6)Gal = target: Neu5Ac(a2-6)Gal
# In short: as §1
# [18] = target: Neu5Ac(a2-6)Gal(b1-4)GlcNAc(b1-2)Man
# In short: as §1
# [19] = target: Neu5Ac(a2-6)Gal(b1-4)GlcNAc(b1-2)[Neu5Ac(a2-6)Gal(b1-4)GlcNAc(b1-4)]Man(a1-3)[GlcNAc(b1-4)][Neu5Ac(a2-6)Gal(b1-4)GlcNAc(b1-2)[Neu5Ac(a2-6)Gal(b1-4)GlcNAc(b1-6)]Man(a1-6)]Man(b1-4)GlcNAc(b1-4)GlcNAc
# In short: as §1
# [20] = target: Neu5Ac(a2-6)GlcNAc(b1-4)GlcNAc(b1-4)GlcNAc
# In short: as §1
# [21] = target: Neu5Ac(a2-8)Neu5Ac(a2-3)Gal(b1-3)GalNAc(b1-4)[Neu5Ac(a2-3)]Gal(b1-4)Glc
# In short: as §1
# [22] = target: Neu5Ac(a2-8)Neu5Ac(a2-8)Neu5Ac(a2-3)[Gal(b1-3)GalNAc(b1-4)]Gal(b1-4)Glc
# In short: as §1
# [23] = target: Neu5Gc(a2-3)Gal(b1-3)[Fuc(a1-4)]GlcNAc
# In short: as §1
binder,measurement,setting,value
B1,glycan array binding signal (z-score),[1],2.76
same,glycan array binding signal (z-score),[2],3.48
same,glycan array binding signal (z-score),[3],3.61
same,glycan array binding signal (z-score),[4],3.5
same,glycan array binding signal (z-score),[5],-0.063
same,glycan array binding signal (z-score),[6],-0.214
same,glycan array binding signal (z-score),Gal3S(b1-4)Glc6S,0.566
same,glycan array binding signal (z-score),[7],-0.498
same,glycan array binding signal (z-score),Gal6S(b1-4)Glc,-0.532
same,glycan array binding signal (z-score),[8],-0.195
same,glycan array binding signal (z-score),[9],-0.163
same,glycan array binding signal (z-score),[10],1.11
same,glycan array binding signal (z-score),[11],3.01
same,glycan array binding signal (z-score),[12],0.651
same,glycan array binding signal (z-score),[13],-0.54
same,glycan array binding signal (z-score),Man(a1-6)Man,-0.51
same,glycan array binding signal (z-score),[14],-0.466
same,glycan array binding signal (z-score),[15],-0.517
same,glycan array binding signal (z-score),[16],-0.215
same,glycan array binding signal (z-score),[17],-0.525
same,glycan array binding signal (z-score),Neu5Ac(a2-6)Gal,-0.511
same,glycan array binding signal (z-score),[18],-0.548
same,glycan array binding signal (z-score),[19],-0.602
same,glycan array binding signal (z-score),[20],-0.545
same,glycan array binding signal (z-score),[21],0.316
same,glycan array binding signal (z-score),[22],-0.539
same,glycan array binding signal (z-score),[23],-0.514
